Compounds without any hit were thinned out: in the full panel of roughly 83,000, 20% have a hit.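 48-hour exposure, single concentration, 96-well plates; percent growth endpoint where 0 means no net growth. Active: below 10.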 A number with no mark means an inactive call.

The assay relates to SNB-19 CNS. Put plainly: NCI-60 one-dose screen, 48 h (100 = growth as untreated, 0 = no growth, -100 = all killed). As to conditions: 10 µM unless noted. Here is the method: Growth inhibition of the SNB-19 human tumor cell line is measured as a screen for anti-cancer activity. Cells are grown in 96 well plates and exposed to the test compound for 48 hours. Compounds are tested at a single concentration, which is 10^-5 M for most compounds. The reported endpoint is percent growth (GI% or GIPRCNT), where numbers from 0 - 100% represent growth inhibition, and numbers from -100% - 0 represent cell death. For example, a value of 40 represents 60% growth inhibition. A value of 0 means no net growth occurred over the course of the experiment. A value of -40 indicates 40% of cells at the beginning of the experiment died by the end of the experiment. A value of -100 means all cells are dead at the end of the experiment.
NCI-60 Human Tumor Cell Lines Screen was performed using the standard one-dose NCI protocol, which is described in more detail at https://dtp.cancer.gov/discovery_development/nci-60/default.htm.
Compounds with GIPRCNT values below 10 were considered active. Activity score was based on GIPRCNT using the following formula: […]
Score is 0 for GIPRCNT values of 100 or above, 50 for GIPRCNT values of 0, and 100 for GIPRCNT values of -100.
`O=C1NC(=O)/C(=C\c2ccncc2)N1`: the growth is 101%.
For the molecule `Cc1onc(-c2c(F)cccc2Cl)c1-c1ncc(-c2ccc(Br)cc2)o1`, the growth was 42.9%.
For `COc1nc(Nc2cccc(C(F)(F)F)c2)nc(OC)n1`, the growth is 101%.
For `BrCc1cccc(C[P+](c2ccccc2)(c2ccccc2)c2ccccc2)c1`, the growth is 52.3%.
Consider `Cc1cccc(C)c1NC(=S)/N=C\c1c(O)[nH]c(=O)[nH]c1=O`, for which the growth was 103%.
For `CCOC(=O)N[C@H]1CCc2cc(OC)c(OC)c(OC)c2-c2ccc(SC)c(=O)cc21`, the growth is 30.8%.
For `C[n+]1cc2cc3c(cc2c2ccccc21)OCO3` the value was 16.1%.
With `CC(=O)Nc1ccc(C(=O)c2ccc(S(=O)(=O)Nc3ccccc3)cc2)cc1` the figure was 80.3%.
For `Cn1c(=O)c2[nH]c(CC(=O)O)nc2n(C)c1=O` the value was 100%.
As to `C=C1C(=O)C2CCN1CC2`, the growth is 105%.
With `NC(CCl)=NCC12CC3CC(CC(C3)C1)C2`, the growth was 22.2%.
Consider `Cc1ccc(Cc2ccc(C)cc2)cc1`, for which the growth is 109%.
With `Cn1/c(=N\N=C\c2ccccc2OCCO)sc2ccccc21` the figure was 96.7%.
With `CCNC(=O)Oc1ccc[nH]c1=O` the figure was 98.8%.
For `Cc1onc(-c2ccccc2Cl)c1C(=O)Cl` the value was 99.2%.
Regarding `OCC1CCC(O)C(CO)N1` (stereo not given), the growth is 105%.
With `O=C1C=CC(=O)C2=C1CCCC2`, the growth is 92.7%.
For `O=C1C=Cc2ccccc2/C1=C/c1[nH]c(=O)[nH]c1O` the value was 34.1%; for `Cc1ccc(/C=N/NC(N)=S)s1`, 103%; for `COC1OC(C(COC(C)=O)OC(C)=O)C(OC(C)=O)C(OC(C)=O)C1OC(C)=O` (stereo not given), 99.4%.
With `Cc1ccc[n+](CCC(N)=O)c1` the figure was 104%; with `CC(C)C(C)(C)C(=O)C(C)(C)C(C)(C)C`, 102%; with `Clc1cccc(Cl)c1CSc1nc2ccccc2n2cccc12`, 105%.
For `CCCNS(=O)(=O)c1ccc(Cl)cc1` the value was 104%.
Turning to `NCCCN1CCCC1=O`, the growth was 95.3%.
For `N#CC1(O)CCCCC1` the value was 108%.
On to `C=C1C(=O)C2CCC1C2` (stereo not given), for which the growth was 107%.
Consider `Cc1ccc(OC(=O)c2ccccc2)cc1`, for which the growth is 109%.
With `O=C(OCC1CCCO1)c1ccc([N+](=O)[O-])cc1` (stereo not given) the figure was 102%.
As to `CCN(CC)CCCC(C)NC(=S)N/N=C(\C)c1ccccn1` (stereo not given), the growth is 45.7%.
Regarding `Cc1ccc(C)c(CCO)c1`, the growth is 101%.
On to `CCOC(=O)CO`, for which the growth is 105%.
With `CC(=O)c1cccc(N(C)S(=O)(=O)c2ccc(C)cc2)c1` the figure was 96.8%; with `O=S(=O)(O)C(C(I)I)S(=O)(=O)O`, 113%.
In the case of `CCCC(OC(C)=O)c1ccc2c(c1)OCO2` (stereo not given), the growth is 105%.
For `Clc1ccc(-c2noc(/C=C\c3ccccc3)n2)cc1`, the growth was 102%.
With `CC(=O)c1cccc(NS(=O)(=O)c2ccc(C)cc2)c1` the figure was 90%; with `Clc1ccc(/C=C/c2ccccn2)cc1`, 96.3%; with `CCCCCCCCCCCCCCCCCCSC(=N)N`, 89.2%.
With `CN1CCCN(C(c2ccccc2)c2ccc(Br)cc2)CC1` (stereo not given) the figure was 99.6%.

(Values after PubChem BioAssay (NCI).)
